The panel holds about 83,000 compounds, 20% with a hit somewhere; the sample as a whole holds those more often.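 The endpoint reported here, percent growth, reads 100 for growth as untreated, 0 for no net growth and -100 for all cells dead.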 Values without a mark were called inactive. The source made the active and inactive calls. Rule for the calls: active = growth percent below 10; inactive = the rest.
Key:
Test in all cases: NCI-60 one-dose screen, 48 h (100 = growth as untreated, 0 = no growth, -100 = all killed)
Settings in all cases: 10 µM unless noted
[1] = tested on: NCI-H23 lung
[2] = tested on: NCI-H226 lung
[3] = tested on: NCI-H322M lung
[4] = tested on: HOP-62 NSCLC
[5] = tested on: NCI-H460 lung
[6] = tested on: HOP-92 NSCLC
[7] = tested on: NCI-H522 lung
[8] = tested on: A549/ATCC NSCLC
[9] = tested on: 786-0 renal
[10] = tested on: COLO 205 colon

Compound | growth [1] | growth [2] | growth [3] | growth [4] | growth [5] | growth [6] | growth [7] | growth [8] | growth [9] | growth [10]
O=C(c1ccc(O)cc1)C1[C@H](c2ccc(Cl)cc2)[C@@H](c2ccccc2)NC12C(=O)Nc1ccccc12 (stereo not given in full) | -41.7% (active) | -13.8% (active) | 9.03% (active) | -20.1% (active) | -20.5% (active) | -27.8% (active) | -8.98% (active) | 14.4% | -43.2% (active) | -82.9% (active)
CC(C)(C)OC(=O)N1CCC2(CC1)Oc1ccccc1[C@H]1CC(c3ccc(Br)cc3)=NN12 | 80.9% | 79% | 86.6% | 77% | 66.6% | 67.5% | 74.4% | 67.4% | 76.8% | 101%
Cc1ccc(N=Nc2c(N)nn3c(-c4cc5ccccc5oc4=O)ccnc23)cc1 | 28% | 33.4% | 51.6% | 48.5% | 50% | 49.9% | 64.9% | 45.1% | 53.4% | 6.35% (active)
CN(CCSSCCN1CCOCC1)C(=O)Oc1cc2c(c3ccccc13)[C@H](CCl)CN2C(=O)c1cc2cc(OCCCN3CCC3)ccc2[nH]1 | -67.5% (active) | -11.7% (active) | -3.1% (active) | -64.7% (active) | -23.3% (active) | -14.1% (active) | -66.4% (active) | -45.8% (active) | -35% (active) | -74% (active)
Cc1ccc(C(=O)Nc2cc(-c3ccncc3)cc(C(F)(F)F)c2)cc1C#Cc1cnc2cccnn12 | 35.5% | 27.9% | 79% | 44.3% | 51.8% | 31.7% | 33.1% | 48.6% | 46.3% | 32.3%
N#CCc1nnc(NC(=O)c2ccc(-n3c(=O)[nH]c4ccccc4c3=O)cc2)s1 | 93% | 106% | 101% | 101% | 100% | 98.1% | 89.3% | 105% | 106% | 105%
C#CCCCNCCNc1ccnc2cc(Cl)ccc12 | 72.7% | 70.7% | 92% | 79.1% | 83.2% | 53.4% | 41.1% | 84.3% | 58.8% | 10.7%
Nc1cc(-c2c[nH]c3ccc(F)cc23)nc2cc(-c3c[nH]c4ccccc34)nn12 | -12.7% (active) | 52.9% | 30.2% | 1.04% (active) | 3.08% (active) | -9.18% (active) | -49.9% (active) | 9.83% (active) | -81% (active) | -88.8% (active)
NNc1ncnc2sc3c(c12)CCN(Cc1ccccc1)C3 | 73.2% | 38.9% | 40.9% | 58% | 37.3% | 77.7% | 2.62% (active) | 75.1% | 59.1% | 16.6%
COc1ccc(N=Nc2c(N)nn3c(-c4ccc(OC)c(OC)c4)ccnc23)cc1 | 72.8% | 94.8% | 88.5% | 21.5% | 85.2% | 67.6% | 78.7% | 74% | 76.2% | 103%
COC(=O)c1c(C(=O)OC)c2ccc3c4ccccc4ccc3n2c1C(=O)C(C)Br (stereo not given) | 33.4% | 61.7% | 83.4% | 67.1% | 17.2% | 53.5% | -55.9% (active) | 50.5% | 41.9% | 43.2%
Nc1nn2c(-c3cc4cc(Br)ccc4oc3=O)ccnc2c1N=Nc1ccc(Br)cc1 | -7.78% (active) | -25% (active) | 23.7% | -11.9% (active) | 15% | -5.4% (active) | 24.6% | 39.6% | 13.8% | 35.8%
O=C(N/N=C/c1c[nH]c2ccccc12)Nc1ccc(F)c(Cl)c1 | 28.8% | 65.6% | 85.8% | 53.8% | 23% | 39.9% | -29.1% (active) | 39.4% | 33.9% | 33.7%
COc1ccc2[nH]c(O)c(N=Nc3nc(-c4ccc(Cl)cc4)cs3)c2c1 | -33.7% (active) | -54.3% (active) | 12.8% | -26.6% (active) | -31.4% (active) | -38.8% (active) | -26.4% (active) | -60.8% (active) | -86.6% (active) | -76.9% (active)
O=C(Nc1ccc(Br)cc1)Nc1ccc(-c2ccc3c(c2)NC(=O)/C3=C\c2ccc[nH]2)cc1 | 30.7% | 66.2% | 46.1% | 53.1% | 8.75% (active) | 92.1% | 24.1% | 37.7% | 61% | 57.2%
CN(C)c1nc(NCCNS(=O)(=O)c2ccc(C3=Nc4c(N)nc(N)nc4NC(c4ccc(C(F)(F)F)cc4)C3)cc2)nc(N2CCOCC2)n1 (stereo not given) | 74% | 54.1% | 84.2% | 51.8% | 35.6% | -17% (active) | 35% | 40.2% | 20.2% | -14.2% (active)
O=C(Nc1ccc(-c2ccc3c(c2)NC(=O)/C3=C\c2ccc[nH]2)cc1)Nc1ccc(Cl)c(Cl)c1 | 37.8% | 78.1% | 73.4% | 61.9% | 17.4% | 88.5% | 63% | 62% | 35.9% | 58%
COc1ccc(N=Nc2c(N)nn3c(-c4cc5ccccc5oc4=O)ccnc23)cc1 | 36.6% | 3.29% (active) | 63.4% | 14.7% | 17.2% | 34.3% | 72.7% | 59.4% | 15.6% | 63.9%
O=c1[nH]c2ccccc2cc1COc1ccc(Nc2nccc(-c3ccc(Cl)cc3)n2)cc1 | 95.9% | 103% | 107% | 87.1% | 103% | 97.7% | 89.1% | 101% | 88.2% | 116%
O=C1c2cccc3c(N4CCN(Cc5ccccc5)CC4)ccc(c23)C(=O)N1c1cccc(-c2nn(-c3ccccc3)cc2-c2nc3ccccc3s2)c1 | 96% | 82% | 101% | 123% | 110% | 105% | 104% | 113% | 101% | 119%
COc1cc(/C=C/C(=O)c2ccc(S(=O)(=O)NCCNc3nc(N(C)C)nc(N4CCOCC4)n3)cc2)cc(OC)c1OC | 3.66% (active) | 11.5% | 57.2% | -19.1% (active) | -100% (active) | 50.1% | -100% (active) | 26.5% | -65.1% (active) | 28.3%
COc1ccc2[nH]cc(-c3cc4nc(-c5cn(C)c6ncc(Br)cc56)cc(N)n4n3)c2c1 | -76.7% (active) | -31.6% (active) | -47.5% (active) | -50.2% (active) | -51.3% (active) | -79.2% (active) | -64.9% (active) | -69.8% (active) | -95% (active) | -75.5% (active)
O=C(N/N=C/c1ccc(Br)o1)c1[nH]c2ccc(Br)cc2c1-c1ccccc1 | -37% (active) | -42.6% (active) | 15% | -28.6% (active) | -63% (active) | -4.09% (active) | -61.5% (active) | -4.05% (active) | -52.7% (active) | -13.5% (active)
O=C(NNC(=O)c1ccc(OCc2nc3ccc(Cl)cc3[nH]2)cc1)Nc1ccc(Cl)c(Cl)c1 | 47% | 93% | 47.6% | 65.4% | 27.5% | 62.1% | 60.4% | 60.2% | 80.8% | 105%
Cn1cc(-c2cc(N)n3nc(-c4c[nH]c5ccc(F)cc45)cc3n2)c2cccnc21 | -68.2% (active) | -67.5% (active) | -37.5% (active) | -85.9% (active) | -50.6% (active) | -73.7% (active) | -68.8% (active) | -87.1% (active) | -95.2% (active) | -79.1% (active)
c1n[nH]cc1-c1nc2ccc3[nH]ncc3c2c2c1CC1(CCOCC1)CC2 | 44.2% | 27.3% | 48.6% | 55.5% | 29.4% | 70.7% | 7.31% (active) | 44.7% | 48.2% | 30.3%

— PubChem BioAssay (NCI)
